# Measurements taken from PubChem BioAssay (Tox21).
# Records with an inconclusive call do not appear. The source made the active and inactive calls. Calls come from the whole dose curve; as a rule, active = well fitted cell-killing curve with a large enough effect in the repeat runs; inconclusive = weak or mixed curves; inactive = no such curve, though single readings can be large or run the other way.
# Assay: qHTS assay to identify small molecule agonists of the peroxisome proliferator-activated receptor delta (PPARd) signaling pathway - cell viability counter screen (AID 743211); note: nearly all actives have a fitted effect of over 55% in size
# Details: PPARd-bla HEK293H viability, CellTiter-Glo luminescence, 17 h; series mostly up to 62.6 µM; activity change, negative = cytotoxicity: at the top concentration
# Source text: U.S. Tox21 Program National Center for Advancing Translational Sciences [NCATS] NIH Chemical Genomics Center [NCGC] U.S. Environmental Protection Agency [EPA] National Institutes of Environmental Health Sciences [NIEHS] National Toxicology Program [NTP] U.S. Food and Drug Administration [FDA] Tox21 Assay Overview: The peroxisome proliferator-activated receptors (PPARs) are lipid-activated transcription factors of the nuclear receptor superfamily with three distinct subtypes namely PPAR alpha, PPAR delta (PPARd) and PPAR gamma. All these subtypes heterodimerizes with Retinoid X receptor (RXR) and have different physiological functions. […] To identify the compounds that activate PPAR-delta signaling, GeneBLAzer PPAR delta UAS-bla HEK293H cell line (Invitrogen, Carlsbad, CA, USA) containing a beta-lactamase reporter gene under the control of an Upstream Activator Sequence (UAS) was used to screen the Tox21 compound library. The cytotoxicity of the Tox21 compound library against the PPARd-bla cell line was tested in parallel by measuring the cell viability using CellTiter-Glo assay (Promega, Madison, WI) in the same wells.
# Tox21 Assay Protocol Summary: PPARd-bla cells were dispensed at 3000 cells/6uL/well in 1536-well black wall/clear bottom plates using a Multidrop Combi (Thermo Fisher Scientific, Waltham, MA) dispenser. After the assay plates were incubated at 37 C and 5% CO2 for 5 h, 23 nL of compounds dissolved in DMSO, positive controls or DMSO only was transferred to the assay plate by a Pintool station (Kalypsys, San Diego, CA). The assay plates were incubated at 37C for 17 h. After 1 uL of LiveBLAzerTM B/G FRET substrate was added using a Bioraptr Flying Reagent Dispenser (FRD) workstation (Beckman Coulter, Indianapolis, IN, USA), the plates were incubated at room temperature for 2 h, and fluorescence intensity was measured by an Envision plate reader (PerkinElmer, Shelton, CT). For cell viability readout that measures cytotoxicity, 3 ul/well of CellTiter-Glo reagent was added into the assay plates using a Bioraptr FRD. After 30 min incubation at room temperature, the luminescence intensity in the plates was measured using a ViewLux plate reader (PerkinElmer).
# % is set by controls: 0 for no effect and ±100 for the full control effect; potency is the fitted concentration of half-maximal effect.
Structure (SMILES),"activity change, negative = cytotoxicity",Potency
Cc1cccc(C)c1NC(=O)CN1CCCCCC1,0.702% (inactive),
FC(F)(F)C(Cl)(Cl)Cl,1.26% (inactive),
CN(C)C(=O)NC1(c2ccccc2)CCN(CCC[C@]2(c3ccc(Cl)c(Cl)c3)CCCN(C(=O)c3ccccc3)C2)CC1,,9.28 µM (active)
CC(C)=CCC[C@](C)(O)[C@@H]1CC=C(C)CC1,-0.705% (inactive),
CN1[C@@H]2CC[C@H]1CC(OC(=O)c1c[nH]c3ccccc13)C2 (stereo not given in full),-5.02% (inactive),
Nc1ccc(Oc2ccc(N)c(N)c2)cc1,2.31% (inactive),
CCC1(C)NC(=O)NC1=O (stereo not given),-1.27% (inactive),
CCC(=O)c1ccc2c(c1)N(CCCN(C)C)c1ccccc1S2,,29.8 µM (active)
C=CCCC=C,4.38% [at 81.1 µM] (inactive),
O=C(O)CN(CCN(CC(=O)O)CC(=O)O)CCN(CC(=O)O)CC(=O)O,-1.79% [at 29.1 µM] (inactive),
CC(C)C(=O)OCC(C)(C)C(O)C(C)C (stereo not given),1.32% [at 81.1 µM] (inactive),
CCC(=O)O[C@]1(C(=O)SCF)[C@H](C)C[C@H]2[C@@H]3C[C@H](F)C4=CC(=O)C=C[C@]4(C)[C@@]3(F)[C@@H](O)C[C@@]21C,-3.05% (inactive),
FC(F)(F)c1ccccc1,0.7% (inactive),
Cc1nnc(SCC2=C(C(=O)O)N3C(=O)[C@@H](NC(=O)Cn4cnnn4)[C@H]3SC2)s1,8.81% (inactive),
CCc1cc2cc(OC)c(OC)cc2c(Cc2ccccc2)n1,1.9% (inactive),
O=C1CCCc2ccccc21,5.52% [at 81.1 µM] (inactive),
N#Cc1ccc(C(c2ccc(C#N)cc2)n2cncn2)cc1,1.43% (inactive),
Cc1cc(NS(=O)(=O)c2ccc(N)cc2)nc(C)n1,10.1% (inactive),
Cc1cc2nc(N)sc2cc1C,-19.3% [at 81.1 µM] (inactive),
NC1=NCC2c3ccccc3Cc3ccccc3N12 (stereo not given),-15.3% (inactive),

Structure (SMILES),"activity change, negative = cytotoxicity",Potency
CC(C)CC(=O)OCc1ccccc1,-0.0561% (inactive),
Cn1cnc2c(F)c(Nc3ccc(Br)cc3Cl)c(C(=O)NOCCO)cc21,-0.643% (inactive),
COC(=O)/C=C(/C)N,4.15% (inactive),
FC(F)(F)C(F)(F)C(F)(F)C(F)(F)C(F)(F)C(F)(F)C(F)(F)C(F)(F)Br,0.295% (inactive),
O=C(Cl)c1cccc([N+](=O)[O-])c1,4.55% (inactive),
CCCC(CCC)(C(=O)OCC)C(=O)OCC,-1.53% (inactive),
O=c1[nH]cnc2c1ncn2[C@@H]1O[C@H](CO)[C@@H](O)[C@H]1O,7.96% (inactive),
CC(=O)Nc1ccc(C)c(Cl)c1,6.32% (inactive),
NCCC(O)(P(=O)(O)O)P(=O)(O)O,1.73% (inactive),
O=S(=O)(O)C(F)(F)F,-0.966% (inactive),
O=C(O)[C@@H](O)[C@H](O)[C@H](O)[C@@H](O)C(=O)O,0.343% (inactive),
CC(=O)OC1C2(C)CCC(C2)C1(C)C (stereo not given),5.24% (inactive),
O=C(O)c1cccc(Cl)c1Cl,-17.8% (inactive),
COc1cc(Cl)ccc1Cl,6.96% [at 81.1 µM] (inactive),
NCCCN1CCN(CCCN)CC1,-14.4% (inactive),
O=C(CC(=O)C(F)(F)F)c1ccccc1,-0.536% [at 81.1 µM] (inactive),
O=C(O)C(=O)Cc1c[nH]c2ccccc12,3.32% (inactive),
CCCCCCCCCC#N,6.1% (inactive),
O=Cc1ccc(F)c(Br)c1,6.98% (inactive),
CCCCCCC,-5.21% [at 81.1 µM] (inactive),
